Here are results for ten compounds from PubChem BioAssay AID624069 (Southern Research Specialized Biocontainment Screening …, 2012).

Calls of active or inactive are those of the source. How the calls were made is not given here.

The nature of this test: viability of Vero 76 cells – cell-based, set 5, cytotoxicity control, dose response (AID 624069). The following applies: Vero 76 cells cytotoxicity; series mostly up to 25 µM.
As for `CCN1CCN(Cc2nc3ccccc3c(=O)n2-c2ccccc2F)CC1`, the compound was called inactive.

Regarding `CC(C)(C)OC(=O)N1CCN(Cc2nc3ccc([N+](=O)[O-])cc3c(=O)n2-c2ccccc2F)CC1`, the compound was called inactive.

As to `CCN1CCN(Cc2nc3ccc(C(F)(F)F)cc3c(=O)n2-c2ccccc2F)CC1`, the outcome was inactive.

With `CCN1CCN(Cc2nc3ccc([N+](=O)[O-])cc3c(=O)n2-c2ccccc2F)CC1`, the compound was classed as inactive.

On to `O=c1c2cc([N+](=O)[O-])ccc2nc(CN2CCNCC2)n1-c1ccccc1F`, for which the result was inactive.

Turning to `CCN1CCN(Cc2nc3ccc([N+](=O)[O-])cc3c(=O)n2-c2ccc(F)cc2)CC1`, the compound was classed as inactive.

For the compound `CCN1CCN(Cc2nc3ccc([N+](=O)[O-])cc3c(=O)n2-c2ccccc2)CC1`, the outcome was inactive.

As to `O=C(NCc1ccco1)C1CCN(C(=O)c2cc3sccc3n2Cc2ccc(F)cc2)CC1`, the result was inactive.

Consider `CCN1CCN(Cc2nc3ccc([N+](=O)[O-])cc3c(=O)n2-c2cccc(F)c2)CC1`, for which the compound was classed as inactive.

Take `CN1CCN(Cc2nc3ccc([N+](=O)[O-])cc3c(=O)n2-c2ccccc2F)CC1`: the compound was classed as inactive.
